# Test results as given in PubChem BioAssay (NCATS).
# Test: qHTS profiling of the MIPE4 collection as inhibitors of Plasmodium falciparum (HB3) proliferation (AID 743347);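 further: plate controls were DMSO vehicle wells for no effect and artemisinin wells for full effect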
# Settings: P. falciparum HB3 in erythrocytes, SYBR Green DNA, 72 h; at 28.5 µM (top of the series)
# How it was run: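 Erythrocytes infected with P. falciparum (0.3% parasitemia, 2.5% hematocrit) incubated with compounds 72 h at 37 C, 5% CO2. Lysis with saponin/Triton buffer containing SYBR Green I, overnight at room temperature in the dark; DNA fluorescence (485/535 nm) normalised to 0.29 uM artemisinin and DMSO.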
row,Compound,"growth, % of control [%]"
1,CCOP(=O)(OCC)C(C)NC(=O)N(CCCl)N=O (stereo unspecified),116
2,Cc1c(C(=O)c2cccc3ccccc23)c2cccc3c2n1[C@H](CN1CCOCC1)CO3,13.4
3,c1cc2c(cc1[C@H]1OC[C@H]3[C@H]1CO[C@H]3c1ccc3c(c1)OCO3)OCO2,107
4,CCN(CC)C(=O)c1ccc(C2=CC3(CCNCC3)Oc3cccc(O)c32)cc1,38.8
5,CCNC(=O)C[C@@H]1N=C(c2ccc(Cl)cc2)c2cc(OC)ccc2-n2c(C)nnc21,94.6
6,CC(=O)OCC1=C(C(=O)O)N2C(=O)[C@@H](N)[C@@H]2SC1,97.3
7,O=c1[nH]c2ccccc2n1C1CCN(Cc2ccc(-c3[nH]c4cc5ncnc5cc4nc3-c3ccccc3)cc2)CC1,4.58
8,CN(C)[C@@H]1C(=O)C(C(N)=O)=C(O)[C@@]2(O)C(=O)C3=C(O)c4c(O)cccc4[C@@](C)(O)[C@H]3[C@H](O)[C@@H]12,19.3
9,C[C@H]([C@H](O)CCC(C)(C)O)[C@H]1CC[C@@]2(O)C3=CC(=O)[C@@H]4C[C@@H](O)[C@@H](O)C[C@]4(C)[C@@H]3CC[C@]12C,59
10,O=C(NCC1CCOCC1)c1cnc(Nc2ccc(Cl)cc2Cl)nc1C(F)(F)F,49.9
11,COc1ccc2c(c1)CN(C)CC2c1ccc(Cl)c(Cl)c1 (stereo unspecified),9.4
